Bioassay records deposited in PubChem by National Center for Advancing Translational Sciences (NCATS).
POLK inh: qHTS for Inhibitors of Polymerase Kappa | purified Pol kappa, fluorescent DNA synthesis assay, 10 min | DNA polymerase kappa (Homo sapiens), Q9UBT6 | Potency, µM (series often up to 107 µM), usual class: inhibitors | 400,000 tested, 0.53% active
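Kinetic fluorescence readout at 0 and 10 min followed reaction start with substrate at 50 nM final. Beforehand, enzyme (10 nM Pol kappa) stood 15 min with compound at room temperature; buffer-only wells were negative controls.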
POLH inh: qHTS for Inhibitors of Polymerase Eta. DNA polymerase eta (Homo sapiens), Q9Y253. AID 588591, 2011. Potency, µM (titrated, usually from 114 µM), hits mostly inhibitors. recombinant Pol eta, fluorescent DNA replication assay. 390,000 tested, 1.2% active
Target sequence (Q9Y253 whole entry, looked up): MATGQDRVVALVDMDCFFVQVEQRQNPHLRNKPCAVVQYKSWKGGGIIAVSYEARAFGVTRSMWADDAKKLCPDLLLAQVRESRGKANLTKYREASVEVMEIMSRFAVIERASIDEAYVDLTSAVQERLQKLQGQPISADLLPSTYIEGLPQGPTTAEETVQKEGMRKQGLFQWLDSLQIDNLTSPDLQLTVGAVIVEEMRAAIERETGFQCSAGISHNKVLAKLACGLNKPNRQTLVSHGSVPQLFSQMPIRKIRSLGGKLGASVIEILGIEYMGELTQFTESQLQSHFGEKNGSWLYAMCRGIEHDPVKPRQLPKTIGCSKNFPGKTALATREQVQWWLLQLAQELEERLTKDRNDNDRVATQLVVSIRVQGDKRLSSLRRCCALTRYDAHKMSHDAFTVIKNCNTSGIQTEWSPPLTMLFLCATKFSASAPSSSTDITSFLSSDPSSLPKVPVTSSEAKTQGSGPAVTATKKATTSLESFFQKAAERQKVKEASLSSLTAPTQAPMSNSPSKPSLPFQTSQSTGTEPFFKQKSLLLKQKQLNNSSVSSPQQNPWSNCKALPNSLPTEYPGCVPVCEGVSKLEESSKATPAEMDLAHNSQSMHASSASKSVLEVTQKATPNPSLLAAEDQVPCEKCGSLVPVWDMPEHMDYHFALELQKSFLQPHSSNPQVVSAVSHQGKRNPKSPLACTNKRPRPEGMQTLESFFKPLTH
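Pol eta (10 nM) was preincubated with compounds for 15 min at room temperature, after which fluorescent replication substrate (50 nM final) was added to start the reaction. Fluorescence was read kinetically at 0 and 10 min.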
WRN helicase inh: qHTS for Inhibitors of WRN Helicase | Bifunctional 3'-5' exonuclease/ATP-dependent helicase WRN (Homo sapiens), Q14191 | WRN helicase unwinding, fluorescent forked duplex, kinetic | Potency, µM (doses to about 114 µM), actives largely listed as inhibitors | 360,000 tested, 0.46% active | AID 651768, 2012; also: nearly all actives have a fitted effect of over 55% in size
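WRN at 20 nM final preincubated with compound 15 min at room temperature; reaction started with 100 nM fluorophore/quencher forked duplex oligonucleotide and 2 mM ATP final. Unwinding followed kinetically by red fluorescence (ex 525, em 598 nm).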
Pol beta inh: qHTS Assay for Inhibitors of DNA Polymerase Beta; P06746; Pol beta primer extension/strand displacement, fluorescence kinetic; Potency, µM (top dose mostly 114 µM), actives largely listed as inhibitors; 340,000 tested, 1.3% active
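Pol beta (10 nM) and compounds were preincubated 15 min at room temperature, then 50 nM substrate (final) started primer extension/strand displacement. Reads were taken at 0 and 10 min; concentration-response data were fitted to a four-parameter Hill equation.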
PI5P4K alpha inh: qHTS for Inhibitors of phosphatidylinositol 5-phosphate 4-kinase (PI5P4K); max response, %; 330,000 tested, 1.2% active; Phosphatidylinositol 5-phosphate 4-kinase type-2 alpha (Homo sapiens), P48426; PI5P4Kalpha enzyme, ADP-Glo luminescence, 60 min; hits give low values; active = max response of -50% or lower; inconclusive = between -30% and -50%; inactive = -30% or higher; also: value at the top dose of about 77 µM
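ADP-Glo luminescence end-point read after a 60 min room-temperature kinase reaction of PI5P4Kalpha plus substrate, initiated with ATP at 5 microM final. Buffer: 0.038 M HEPES pH 7.4, EGTA, 0.1% CHAPS, 5% DMSO.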
POLI inh: qHTS for Inhibitors of Polymerase Iota | DNA polymerase iota (Homo sapiens), Q9UNA4 | Pol iota fluorescent replication assay, 10 min | Potency, µM (doses to about 115 µM), most hits filed as inhibitors | 390,000 tested, 1% active
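Pol iota at 10 nM preincubated 15 min with compounds at room temperature; reaction started with fluorescent substrate, 50 nM final. Fluorescence read kinetically at 0 and 10 min; buffer-only wells as negative control.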
A number is an active result; . = inactive; ? = inconclusive; / = no result shown; ! = not active in a repeat; [ ] = another dose, or the depositor's remark. Shown are actives, neighbours in structure and some others; about 2.8% of the full set was active somewhere. Unless noted, calls follow the shape of the dose curve; as a rule, active = well fitted curve in the direction sought with a large enough effect; inconclusive = small, poorly fitted or top-dose-only effect, or another doubt; inactive = no such curve, though single readings can be large; an effect the other way counts as inactive or inconclusive.

SMILES	POLK inh	POLH inh	WRN helicase inh	Pol beta inh	PI5P4K alpha inh	POLI inh
CCOc1ccc(NC(=S)NNC(=S)Nc2cccc(C(F)(F)F)c2)cc1	.	.	.	.	.	?
CCS(=O)(=O)c1ccc2oc(SCC(=O)NCc3ccccc3)nc2c1	.	.	.	.	.	.
CN(C)S(=O)(=O)c1ccc(C(=O)OCC(=O)c2csc(N3CCCCC3)n2)cc1	.	79µM	.[11.6 µM]	/	.	?
CCOc1ccc(CCNC(=O)C2CCN(C(=O)c3cc4sccc4n3CC)CC2)cc1OCC	.	.	/	.	/	.
Cc1ccc(N(CC(C)C)S(=O)(=O)c2nnc(NC(=O)c3cccs3)s2)cc1	.	?	/	.	/	.
O=C(Nc1cccc(F)c1)N1CC2(CCN(C(=O)c3ccco3)CC2)C1	.	/	/	/	/	/
Cc1ccccc1NC(=O)Cc1nc(COC(=O)c2ccc(S(C)(=O)=O)c([N+](=O)[O-])c2)cs1	.	22.4µM	.	/	.	?
Cc1ccc(CCC(=O)Nc2ccc(S(N)(=O)=O)cc2)o1	.	14.1µM	.	.	.	.
OCCNc1ncnc2c1ncn2[C@H]1CN(Cc2ccc(Cl)cc2)C[C@@H](CO)O1	/	/	.	/	.	/
Cn1c(N)c(C(=O)COC(=O)C2Cc3ccccc3CN2S(C)(=O)=O)c(=O)n(C)c1=O (stereo unspecified)	/	13µM	?	/	-61	/
Cc1cccc(OCC(=O)Nc2ccccc2C(=O)OCc2cc(=O)n3ccsc3n2)c1	.	.	/	.	/	.
O=C(O)/C(=C\c1ccc(Cl)c([N+](=O)[O-])c1)c1ccc(S(=O)(=O)N2CCCCC2)s1	.	79.4µM	.[11.6 µM]	?	.	?
Cc1ccc(-c2csc(/C(C#N)=C/c3ccccc3Cl)n2)cc1	.	.	/	?	/	.
Cc1cccc(C(=O)N/N=C/c2ccoc2)c1	?	?	.[11.6 µM]	25.1µM	?	?
COc1ccc(C2=NOC3(CC(=O)N(c4ccc5ccccc5c4)C3=O)C2)c(OC)c1 (stereo unspecified)	.	.	.	50.1µM	/	?
O=C(CNC(=O)c1ccccc1F)N/N=C/c1cc(Br)ccc1OC(=O)/C=C/c1ccco1	?	.	.	?	.	?
COc1cc(C(=O)Nc2nc(C)cc(C)n2)cc(OC)c1OC	.	.	.	?	.	.
COc1ccc(CNC(=O)Cc2ccc(NC(=O)N3CCSc4ncccc43)cc2)cc1	.	.	/	.	/	.
COc1ccc(NC(=S)NNC(=S)Nc2cccc(C(F)(F)F)c2)cc1	.	.	?	.	-78.0	.
CCN1CCN(c2nc(Nc3ccc(NC(C)=O)cc3)nc(Nc3ccc(NC(C)=O)cc3)n2)CC1	?	?	25.1µM	?	.	?
Oc1ccc(/C=N/NC(=S)N/N=C/c2ccc(O)cc2)cc1	.	.	.	.	-51.0	?
Cc1cc(C)cc(-n2c3nc4ccccc4nc3c3c(=O)n(Cc4ccco4)cnc32)c1	.	?	.	35µM	.	.
CCc1nc2c(OCc3ccccc3)cccn2c1N(C)C(=O)C(C)C	/	/	.	/	.	/
COC(=O)c1ccccc1NC(=O)CSc1cc(-c2ccccc2)nc(C)n1	.	.	/	.	/	.
OC1CCCN(Cc2ccc3ccc4cccc5ccc2c3c45)C1 (stereo unspecified)	.	.	.	40µM	/	?
SMILES	POLK inh	POLH inh	WRN helicase inh	Pol beta inh	PI5P4K alpha inh	POLI inh
COc1ccc(C(=O)Nc2cccc([N+](=O)[O-])c2)cc1Br	.	?	.	/	.	.
OC[C@H]1O[C@@H](Oc2cc(O)cc(/C=C/c3ccc(O)cc3)c2)[C@H](O)[C@@H](O)[C@@H]1O	/	/	/	20µM	/	/
CC1=C2C3OC(=O)C(C)C3CCC2(C)C=C(Cl)C1=O (stereo unspecified)	/	.	.	/	.	/
O=C(COC(=O)c1cccc(OC(F)F)c1)NCC1CCCO1 (stereo unspecified)	.	.	.	/	.	.
Cc1ccc(Nc2c(-c3ccc(N4CCOCC4)cc3)nc3c(C)cccn23)cc1	.	.	/	.	/	.
C[C@@H](NS(=O)(=O)c1cc(Cl)ccc1F)[C@H](O)c1ccccc1	.	.	.	/	.	.
O=C(c1ccc(Cl)c(S(=O)(=O)Nc2ccccc2C(=O)N2CCc3ccccc3C2)c1)N1CCc2ccccc2C1	.	40µM	.[11.6 µM]	.	.	.
COc1ccc(C2C(C(C)=O)=C(C)N=c3s/c(=C/c4ccc5c(c4)OCO5)c(=O)n32)cc1 (stereo unspecified)	/	/	/	11µM	/	/
CCOC(=O)C1=C(c2ccccc2)N=c2s/c(=C\c3ccc(O)cc3)c(=O)n2C1c1cccs1 (stereo unspecified)	.	.	?	?	/	45µM
C=CCn1c(COc2ccccc2F)nnc1SCC(=O)NC(=O)NCc1ccco1	?	?	.	39.8µM	/	31.6µM
CCc1ccccc1NC(=O)Cn1nnc(C(=O)NCc2ccccc2Cl)c1N	?	.	/	70.8µM	/	89.1µM
O=C(O)Cn1cnc2scc(-c3cccs3)c2c1=O	.	20µM	.	20µM	.	?
CCCc1nc2oc3cc(OC)ccc3c(=O)c2c(=O)n1Cc1ccco1	.	?	.	44.7µM	?	?
Cc1ccc2nc(NC(=O)c3ccc(N4C(=O)CCC4=O)cc3)sc2c1	.	.	.	.	-54.3	.
Clc1ccc(/C=C\c2nccc3c2[nH]c2ccccc23)cc1	.	.	.	.	.	.
Oc1c(C=NCc2ccccc2)sc2ccccc12	.	.	.	.	.	.
Cc1ccc(C)c(NC(=O)Cn2nnc(C(=O)NCc3ccco3)c2N)c1	.	.	.	.	.	79.4µM!
COc1ccccc1N1CCN(C(=O)CCS(=O)(=O)c2cc(Br)cc3c2N(C(=O)C2CC2)CC3)CC1	.	.	/	.	/	.
COc1ccc([C@H]2CC(=O)C=C(c3ccc(SC)cc3)C2)cc1	.	.	.	/	.	89µM
Cc1ccc(-n2ncc3c(SCC(N)=O)ncnc32)cc1C	.	.	.	.	.	.
C#CCNC(=O)C1=C[C@@H](c2ccc3c(c2)OCO3)C[C@@H](OCCCCO)O1	.	?	.	/	?	50µM
O=C(O)CCc1ccc(-c2ccc(Cl)cc2)n1Cc1ccco1	.	?	.	?	/	.
Cc1cnc(NC(=O)CSc2nnc(Cc3ccccc3)o2)s1	.	.	.	.	/	70.8µM
